Shown are actives, neighbours in structure and some others; about 3.8% of the full set was active somewhere.
TrxR1 inh = rat TrxR1 inhibition. O89049. recombinant rTrxR1, NADPH fluorescence consumption, selenite substrate. Potency, µM (highest dose often 114 µM), inactives show at the highest dose activity change, negative = inhibition, most hits filed as inhibitors. hit rate 1% among 390,000. AID 588453; note: nearly all actives have a fitted effect of over 65% in size
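Rat TrxR1 (90 nM in the dispensed reagent) was pre-reduced with 400 uM NADPH for 5 min at room temperature, then incubated with compound for 15 min. After 400 uM selenite was added, NADPH fluorescence (Ex 340/Em 450 nm) was followed for 8 min.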
KAT2A inh = inhibitors of human GCN5L2 histone acetyltransferase; GCN5L2 HAT assay, ThioGlo1 CoA-SH fluorescence; Potency, µM (highest dose often 58.9 µM), for the others: at the top dose activity change, negative = inhibition, hits mostly inhibitors; AID 504327; Q92830; hit rate 0.21% among 390,000
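Free CoA generated was detected with ThioGlo1 (50uM) fluorescence at Ex340nm/Em540nm, read immediately and after 20 min at room temperature. Enzyme, 20 nM in HEPES pH 7.5 buffer, saw compounds 15 min before adding 75uM H3(1-25) peptide and 70uM acetyl-CoA.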
GLS inhibitor = inhibitors of human glutaminase (GLS); Potency, µM (titrated, usually from 45.5 µM), for inactives: at the highest dose activity change, negative = inhibition, actives largely listed as inhibitors; hit rate 0.21% among 410,000; GLS enzymatic activity, qHTS titration; O94925
Target sequence (O94925 whole entry, looked up): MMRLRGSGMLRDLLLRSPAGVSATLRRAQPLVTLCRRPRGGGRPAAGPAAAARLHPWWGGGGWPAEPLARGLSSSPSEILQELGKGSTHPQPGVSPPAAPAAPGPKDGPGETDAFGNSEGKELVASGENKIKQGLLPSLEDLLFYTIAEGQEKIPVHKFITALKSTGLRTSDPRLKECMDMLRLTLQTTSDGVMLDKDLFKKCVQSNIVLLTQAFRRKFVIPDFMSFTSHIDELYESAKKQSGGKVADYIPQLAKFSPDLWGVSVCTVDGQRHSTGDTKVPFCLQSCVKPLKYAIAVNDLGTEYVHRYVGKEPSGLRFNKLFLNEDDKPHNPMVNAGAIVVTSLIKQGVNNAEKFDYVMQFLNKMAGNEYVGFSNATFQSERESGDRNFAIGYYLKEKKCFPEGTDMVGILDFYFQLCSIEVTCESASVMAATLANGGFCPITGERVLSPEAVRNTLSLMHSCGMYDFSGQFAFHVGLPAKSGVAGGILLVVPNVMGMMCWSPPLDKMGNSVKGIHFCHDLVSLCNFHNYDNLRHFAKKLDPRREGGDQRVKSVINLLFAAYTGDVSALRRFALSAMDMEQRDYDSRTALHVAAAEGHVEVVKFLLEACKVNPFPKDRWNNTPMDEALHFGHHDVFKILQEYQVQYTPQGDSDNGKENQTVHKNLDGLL
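Coupled fluorescence readout: glutamate oxidase/HRP/Amplex Red detect glutamate formed by hKGA from L-glutamine (1 mM solution added). Buffer 45 mM KH2PO4 pH 8.2, 0.02% Tween-20; reads at t0 and 30 min RT.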
Sfp inh = Sfp phosphopantetheinyl transferase inhibition | Biochemical Sfp PPTase activity, qHTS | Potency, µM, for the others: largest response in the series, negative = inhibition, hits mostly inhibitors | hit rate 3.5% among 310,000 | AID 1490;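 note: the enzyme is Sfp with the accession as filed and its product quenches rhodamine fluorescence; 0% = enzyme reaction without inhibitor and -100% = no enzyme wells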
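After 15 min at room temperature with compound, 15 nM Sfp received 5 uM rhodamine-CoA plus 12.5 uM BHQ-2-ybbR (50 mM Hepes pH 7.6, 10 mM MgCl2). Rate came from the fluorescence difference over 30 min, ex 525/em 598 nm.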
TrxR1 substrate = is turned over as a substrate by rat TrxR1. purified TrxR1 substrate turnover, NADPH consumption readout. O89049. Potency, µM (titrated, usually from 114 µM), inactives show at the top dose activity change, negative = substrate turnover. hit rate 0.01% among 390,000; note: nearly all actives have a fitted effect of over 50% in size
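Rat TrxR1, dispensed at 90 nM, was prereduced with 400 uM NADPH (final) for 5 min at ~22 deg C, then incubated with compound 15 min before 400 uM selenite. A first-read NADPH fluorescence drop versus no-compound background flagged substrates.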
VDR inhibitor = vitamin D3 receptor (human) inhibition. AID 504847. hit rate 0.93% among 400,000. VDR-SRC2-3 peptide fluorescence polarization, 2 h. Potency, µM, for inactives: max response, negative = inhibition, hits mostly inhibitors. P11473
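Measured by FP: displacement of SRC2-3 coactivator peptide from VDR by library compounds, following a two-hour ambient incubation.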
* marks the source's active call; other numbers are inactive results; [ ] = another dose, or the depositor's remark. Calls come from the whole dose curve; as a rule, active = well fitted curve in the direction sought with a large enough effect; inconclusive = small, poorly fitted or top-dose-only effect, or another doubt; inactive = no such curve, though single readings can be large; an effect the other way counts as inactive or inconclusive. Unless noted, % is set by controls: 0 for no effect and ±100 for the full control effect; potency is the fitted concentration of half-maximal effect.

Screening CCOP(=S)(OCC)Oc1ccc(Cl)cc1Cl returned KAT2A inh -14%, Sfp inh inconclusive and VDR inhibitor 50µM*.
Screening COc1nc2ccccc2c(=O)n1-c1ccc(C)cc1 returned TrxR1 inh -2%, KAT2A inh 1%, GLS inhibitor -7%, Sfp inh 12%, TrxR1 substrate -4% and VDR inhibitor 11%.
CCOC(=O)c1c(C)n(Cc2ccccc2)c2ccc(O)cc12 was read as TrxR1 inh 41%[57.1 µM], KAT2A inh -1%, GLS inhibitor -24%, Sfp inh 50µM*, TrxR1 substrate 12%[57.1 µM] and VDR inhibitor -14%.
Screening COP(=O)(OC)c1nc(-c2ccccc2)oc1NCc1ccccc1 returned TrxR1 inh -12%[57.1 µM], KAT2A inh 0%, GLS inhibitor -34%, Sfp inh 9%, TrxR1 substrate 51%[57.1 µM] and VDR inhibitor inconclusive.
O=C(Cc1cc(=O)oc2cc(O)ccc12)NN=Cc1ccc(N(CCCl)CCCl)cc1 was read as TrxR1 inh 11%, GLS inhibitor inconclusive, TrxR1 substrate 122% and VDR inhibitor 12%.
For COC(=O)C1=C(c2cccc(OCc3ccccc3)c2)C[C@@H]2CC[C@H]1N2C(=O)NCc1ccc(N(C)C)cc1 the results were TrxR1 inh 11%[57.1 µM], KAT2A inh -14%, GLS inhibitor 14%, TrxR1 substrate 6%[57.1 µM] and VDR inhibitor -9%.
Screening O=C(O)[C@H]1C[C@@H]1[C@H](NP(=O)(c1ccccc1)c1ccccc1)c1ccccc1 returned TrxR1 inh 9%, KAT2A inh -3%, GLS inhibitor 1%, Sfp inh 5%, TrxR1 substrate 1% and VDR inhibitor -2%.
COc1cccc(N2C(=O)NC(=O)/C(=C/c3ccc4c(c3)Cc3ccccc3-4)C2=O)c1 was read as TrxR1 inh 14µM*, KAT2A inh -14%, GLS inhibitor 30%, Sfp inh 56µM*, TrxR1 substrate 14% and VDR inhibitor inconclusive.
O=C1NC(=O)N(Cc2ccc(F)cc2)C(=O)/C1=C\c1ccc(N2CCCC2)cc1 was read as TrxR1 inh -71%, KAT2A inh -29%, GLS inhibitor 1%, Sfp inh inconclusive, TrxR1 substrate 9%[57.1 µM] and VDR inhibitor 79µM*.
`Cc1ccnc(-n2c(C)cc(C=C3C(=O)N(C)C(=S)N(C)C3=O)c2C)c1` gave TrxR1 inh 18µM*, KAT2A inh -3%, GLS inhibitor inconclusive, Sfp inh 50µM*, TrxR1 substrate -8% and VDR inhibitor inconclusive.
`COc1ccc(N2C(=O)/C(=C/c3cccs3)C(=O)NC2=S)cc1` gave TrxR1 inh 7.9µM*, KAT2A inh -11%, GLS inhibitor -1%, Sfp inh 8.9µM*, TrxR1 substrate -2%[57.1 µM] and VDR inhibitor -2%.
Oc1c(Cl)c(Cl)c(Cl)c(Cl)c1Cl was read as TrxR1 inh -18%, KAT2A inh inconclusive, GLS inhibitor 33%, Sfp inh 9%, TrxR1 substrate -9% and VDR inhibitor 89µM*.
Screening O=C1NC(=O)N(c2ccccc2F)C(=O)/C1=C/c1ccc(Sc2nc3ccccc3[nH]2)o1 returned TrxR1 inh inconclusive, KAT2A inh inconclusive, GLS inhibitor inconclusive, Sfp inh 50µM*, TrxR1 substrate 2% and VDR inhibitor inconclusive.
`CCOc1cccc(OCC)c2c(C)[n+](CC3CCCO3)c(C)c1-2` (configuration not stated) gave TrxR1 inh -32%, KAT2A inh -15%, GLS inhibitor 11%, Sfp inh 56µM*, TrxR1 substrate -8% and VDR inhibitor -29%.
For COC(=O)C1=C(c2ccc(-c3ccccc3)c(F)c2)C[C@@H]2CC[C@H]1N2C(=O)NCCOc1ccc(OC)cc1 the results were TrxR1 inh 36%, KAT2A inh -11%, GLS inhibitor 5%, TrxR1 substrate 15% and VDR inhibitor 2%.

Bioassay records as filed in PubChem.
